Source: PubChem
UDG counterscr – counter-screen for AID inhibitors: uracil-DNA glycosylase inhibition; Potency, µM (highest dose often 115 µM), for the others: top-dose activity change, negative = inhibition, most hits filed as inhibitors; FRET deamination/UDG coupled assay, UDG read, 4 h; 91,000 tested, 0.14% active; AID 1347430; note: nearly all actives have a fitted effect of over 65% in size
AID inh – blocks human AID cytidine deaminase activity; AID 1347428; AID deamination FRET fluorescence, UDG-coupled, 4 h; Potency, µM (titrated, usually from 115 µM), most hits filed as inhibitors; 91,000 tested, 0.32% active; Q9GZX7; note: nearly all actives have a fitted effect of over 25% in size
Target sequence (Q9GZX7 whole entry, looked up): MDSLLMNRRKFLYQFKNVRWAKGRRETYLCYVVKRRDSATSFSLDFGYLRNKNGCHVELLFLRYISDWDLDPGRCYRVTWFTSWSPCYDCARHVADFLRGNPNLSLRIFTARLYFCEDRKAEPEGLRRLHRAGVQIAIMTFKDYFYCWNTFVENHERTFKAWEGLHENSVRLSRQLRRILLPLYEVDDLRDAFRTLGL
* marks the source's active call; other numbers are inactive results; [ ] = remark or other dose. Most compounds without a hit are left out; they make up all but 0.47% or so of the library. Calls come from the whole dose curve; as a rule, active = well fitted curve in the direction sought with a large enough effect; inconclusive = small, poorly fitted or top-dose-only effect, or another doubt; inactive = no such curve, though single readings can be large; an effect the other way counts as inactive or inconclusive. % is set by controls: 0 for no effect and ±100 for the full control effect; potency is the fitted concentration of half-maximal effect.

How did O=C(O)CCCCCCCC(=O)O do in these assays?
UDG counterscr: 7%; AID inh: inactive

What do the screens show for `CCCOc1ccc(-c2nn(-c3ccccc3)cc2C2NC(=O)NC(C)=C2C(=O)OCC)cc1` (stereo not given)?
UDG counterscr: 89µM*; AID inh: inconclusive

What do the screens show for `COc1ccc(-n2c(Cc3ccccc3)nnc2SCc2nc(-c3ccccc3C)no2)cc1`?
UDG counterscr: -29%; AID inh: 32µM*

Results for COc1cccc(N2CCN(C(=O)CCS(=O)(=O)c3ccc4c(c3)CC(=O)N4C)CC2)c1 ?
UDG counterscr: inconclusive; AID inh: inactive

What do the screens show for `CCOc1ccc(NC(=O)CN(C)S(=O)(=O)c2ccc3c(c2)c(=O)n(C)c(=O)n3C)cc1`?
UDG counterscr: -12%; AID inh: 22µM*

Results for COc1cccc(/C=C/c2nc(C#N)c(NCc3ccco3)o2)c1 ?
UDG counterscr: -8%; AID inh: inactive

What do the screens show for `Cc1cc(C)cc(C(=O)Nc2ccc3oc(-c4cccnc4)nc3c2)c1`?
UDG counterscr: 4%; AID inh: inactive

Results for COc1ccc(-c2nc3ccccc3n2Cc2ccc(C(C)C)cc2)cc1 ?
UDG counterscr: -4%; AID inh: inconclusive

What do the screens show for `CCOc1ccc(-c2nn(-c3ccccc3)cc2C2NC(=O)NC(C)=C2C(=O)OC(C)C)cc1` (stereo not given)?
UDG counterscr: inconclusive; AID inh: 45µM*

What do the screens show for `COc1ccc(C(=O)/C=C/c2ccc(-c3ccc(OC)cc3)o2)cc1`?
UDG counterscr: 2%; AID inh: inactive

Results for COc1cc(NC(=O)c2cn(C3CCCC3)c(=O)c3c2c2ccccc2n3C)cc(OC)c1OC ?
UDG counterscr: 1%; AID inh: inactive

Results for Cc1cc(N)c2ccccc2[n+]1CCCCCCCCCC[n+]1c(C)cc(N)c2ccccc21 ?
UDG counterscr: 89µM*; AID inh: 50µM*

What do the screens show for `CCc1ccc(-n2c(SCc3nc(-c4cc(OC)ccc4OC)no3)nnc2-c2ccccc2)cc1`?
UDG counterscr: -22%; AID inh: inconclusive

How did S=c1[nH]c(-c2cccc(Cl)c2)cs1 do in these assays?
UDG counterscr: -7%; AID inh: inactive

How did O=C(CC1N=C2c3ccccc3N=C(SCc3ccc(Cl)cc3)N2C1=O)NC1CCCCC1 (stereo not given) do in these assays?
UDG counterscr: 26%; AID inh: inactive

How did COc1ccc(-c2nc3ccccc3n2Cc2ccc(Cl)cc2)cc1 do in these assays?
UDG counterscr: inconclusive; AID inh: 45µM*

Results for COC(=O)CSc1nc2c(c(-c3cccs3)c1C#N)CCCC2 ?
UDG counterscr: -6%; AID inh: inactive

Results for COc1ccc(CCNC(=O)Cn2c(=O)c3cccn3c3ccc(F)cc32)cc1OC ?
UDG counterscr: 8%[57.5 µM]; AID inh: 79µM*

How did COc1cc(OC)cc(C(=O)/C(=C\c2ccncc2)c2nc3ccccc3o2)c1 do in these assays?
UDG counterscr: 0%; AID inh: inactive

What do the screens show for `CC(NC(=O)CSCc1cccs1)C1CCCO1` (stereo not given)?
UDG counterscr: 0%; AID inh: inactive

How did N#Cc1cccc(NCc2cc(Br)ccc2F)c1 do in these assays?
UDG counterscr: -13%; AID inh: inactive

How did C=C(C)CC1NC2CC(C)(C)C1c1c(Br)cccc12 (stereo not given) do in these assays?
UDG counterscr: -8%; AID inh: inactive

What do the screens show for `COc1ccc(Cl)cc1NC(=O)CSC1=Nc2ccccc2C2=NC(CC(=O)NC3CCCCC3)C(=O)N12` (stereo not given)?
UDG counterscr: 11%; AID inh: 32µM*

Results for Cc1ccc(-c2cc(C(=O)N3CCN(Cc4ccncc4)CC3)c3ccccc3n2)o1 ?
UDG counterscr: 6%; AID inh: inactive

Results for CCc1ccc(OCCCSc2nc(-c3ccc(C(C)(C)C)cc3)nc3cc(=O)[nH]n23)cc1 ?
UDG counterscr: -22%; AID inh: 79µM*

What do the screens show for `COc1cc(/C=C/C(=O)c2cccc(O)c2)cc(Cl)c1O`?
UDG counterscr: 5%; AID inh: inactive

Results for Cc1cccc(NC(=O)CN(C)S(=O)(=O)c2ccc3c(c2)c(=O)n(C)c(=O)n3C)c1 ?
UDG counterscr: -5%; AID inh: inactive

How did C=C(C)C1CCC2(COC(=O)CCC(=O)O)CC[C@]3(C)C(CCC4[C@@]5(C)CCC(OC(=O)CCC(=O)O)C(C)(C)C5CC[C@]43C)C12 (stereo not given in full) do in these assays?
UDG counterscr: 8%; AID inh: 28µM*

What do the screens show for `COc1ccc(NC(=O)c2nc(-c3ccccc3)n(-c3ccc(F)cc3)n2)c(OC)c1`?
UDG counterscr: 0%; AID inh: inactive
